Among the data in article PMC5836133, “The intracellular immune receptor Rx1 regulates the DNA-binding activity of a Golden2-like transcription factor” are binding signal values, retold here.

Over roughly 16,000 sequences, “e-score” has its median near -0.044; the highest 2% begin near 0.38. Shown is part of a subset that was picked to be rich in the highest values.

In the assay the target is T1, GST-NbGlk1(82-244) (Nicotiana benthamiana).
T1 chain: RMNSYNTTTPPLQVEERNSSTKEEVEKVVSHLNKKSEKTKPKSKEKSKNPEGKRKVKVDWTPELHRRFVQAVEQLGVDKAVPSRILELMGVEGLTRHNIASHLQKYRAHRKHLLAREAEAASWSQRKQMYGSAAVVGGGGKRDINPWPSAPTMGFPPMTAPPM
The experiment in a line: protein-binding microarray; NbGlk1 is a Golden2-like transcription factor of Nicotiana benthamiana; high values mean tight binding. The settings on record: protein: recombinant; tags: GST (pTH6838); dsDNA, one strand shown.
On to ACGGATTG, for which the binding signal came out at 0.277 ± 0.0929 E-score.

On to AATCCCCG, for which the binding signal is 0.362 ± 0.0401 E-score. To CACCGATA belongs 0.256 ± 0.0751 E-score. On to AAGTAAAA, for which the binding signal turned out to be 0.21 ± 0.144 E-score. As for ATATCCTC, the binding signal turned out to be 0.402 ± 0.00645 E-score. To AATCTAAG belongs 0.402 ± 0.0258 E-score. To AAGAGATA belongs 0.309 ± 0.0135 E-score; to ATTCTTGG, 0.242 ± 0.0219 E-score. In the case of AGTGATAT, the binding signal is 0.298 ± 0.0207 E-score.

Turning to AATCCAAC, the binding signal was determined as 0.348 ± 0.0137 E-score. To AATGAGAT belongs 0.312 ± 0.0605 E-score; to ATATTGAT, 0.248 ± 0.0795 E-score; to ACGATCTC, 0.295 ± 0.0231 E-score.

For ATCTCCAA, the binding signal turned out to be 0.342 ± 0.0598 E-score. As to ATTCCATG, the binding signal was 0.229 ± 0.0434 E-score.

In the case of AATCTGAC, the binding signal turned out to be 0.417 ± 0.0317 E-score.

For ATCTTAAA, the binding signal stood at 0.272 ± 0.0208 E-score. Next, ATCGGATA: 0.33 ± 0.0178 E-score.

ATTTTGGG: the binding signal worked out at 0.2605 ± 0.000343 E-score. Turning to AGAGATCT, the binding signal turned out to be 0.411 ± 0.0152 E-score. To ATTCTGCA belongs 0.266 ± 0.0788 E-score; to AGTATCCG, 0.328 ± 0.0412 E-score; to AAGATTCA, 0.205 ± 0.0308 E-score. With AAATCATA, the binding signal worked out at 0.343 ± 0.0134 E-score. Consider ATGATATC, for which the binding signal was determined as 0.4224 ± 0.000678 E-score. Turning to ACTAAGAT, the binding signal came out at 0.231 ± 0.0287 E-score.

On to AATACGTG, for which the binding signal was determined as 0.216 ± 0.0545 E-score.

As to ATGCAATC, the binding signal was determined as 0.4516 ± 0.0024 E-score. Next, ATAAGATA: 0.301 ± 0.0184 E-score; AGATCTGG: 0.364 ± 0.0182 E-score; CAGATCCC: 0.266 ± 0.0242 E-score.

Regarding ATTACCCC, the binding signal stood at 0.247 ± 0.0858 E-score. Next, AAGATTGG: 0.206 ± 0.0123 E-score; AATCCTTC: 0.265 ± 0.077 E-score; ATCGCAAA: 0.234 ± 0.0734 E-score. For the sequence ATCACACA, the binding signal was found to be 0.274 ± 0.0193 E-score.

As for CAAATCTG, the binding signal worked out at 0.43 ± 0.00733 E-score. Next, ATTCTTCA: 0.324 ± 0.0737 E-score. Regarding AGAATCAA, the binding signal amounted to 0.342 ± 0.0419 E-score. Next, AAATCCTC: 0.414 ± 0.051 E-score; AGATTCCA: 0.433 ± 0.0111 E-score. For AAATTCGC, the binding signal is 0.284 ± 0.0251 E-score.

In the case of AGATTCGG, the binding signal turned out to be 0.413 ± 0.00846 E-score. Next, ATCTGTAG: 0.3 ± 0.055 E-score. As to AAAATTCC, the binding signal is 0.201 ± 0.0158 E-score.

Regarding ATCTCGCC, the binding signal is 0.314 ± 0.0254 E-score. Next, CAGATTCC: 0.473 ± 0.0158 E-score; ATATCTAA: 0.417 ± 0.0517 E-score; AAATATAA: 0.208 ± 0.0739 E-score.
